Records with an inconclusive call do not appear. Calls of active or inactive are those of the source. How the source made its calls, unless noted: active means hit-call score of the fitted dose curve at least 0.9, where 1 is the maximum; inactive means score below 0.9.
Legend:
[1] = target: Paired box protein Pax-6 (Homo sapiens) (UniProt P26367); experiment: ATG_Pax6_CIS: Attagene CIS-FACTORIAL HepG2 Assay for human Paired Box 6 (PAX6) (AID 2282956); conditions: HepG2 CIS-FACTORIAL PAX6 reporter transcription, RNA readout; actives raise or lower the signal
Summary of the method: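 Values derive from bidirectional curve fitting of reporter mRNA signal relative to DMSO. HepG2 cells bearing transfected cis-regulated MRTUs were exposed for 24 h; transcripts were read by RT-PCR and capillary electrophoresis.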

[2] = ATG_PXRE_CIS: Attagene CIS-FACTORIAL HepG2 Assay for human Pregnane X Receptor Element (PXRE) (AID 2282957); conditions: HepG2 Attagene CIS-FACTORIAL PXRE reporter, mRNA; actives raise or lower the signal
Summary of the method: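 Bidirectional activity, baselined to DMSO, derived from reporter mRNA fluorescence (RT-PCR plus capillary electrophoresis) in HepG2 cells bearing cis-promoter reporter units, 24 h exposure.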

[3] = ATG_RORE_CIS: Attagene CIS-FACTORIAL HepG2 Assay for human RAR-related Orphan Receptor Element (RORE) (AID 2282959); conditions: HepG2 Attagene cis-factorial RORE reporter, mRNA; actives raise or lower the signal
Summary of the method: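 Readout: fluorescent reporter mRNA by RT-PCR plus capillary electrophoresis, 24 h after dosing transfected HepG2 cells. Endogenous transcription factor activity on a cis promoter element is measured. Gain or loss of signal fitted against DMSO.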

[4] = ATG_Sox_CIS: Attagene CIS-FACTORIAL HepG2 Assay for human SRY-box transcription factor (SOX) (AID 2282960); conditions: HepG2 Attagene cis-factorial SOX reporter, mRNA; actives raise or lower the signal
Summary of the method: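 Read-out: fluorescent RT-PCR products of SOX1-linked reporter transcripts resolved by capillary electrophoresis, fitted bidirectionally against DMSO. Transiently transfected HepG2 cells, 24 h after chemical exposure, endogenous transcription factor activity.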

[5] = target: Transcription factor Sp1 (Homo sapiens) (UniProt P08047); experiment: ATG_Sp1_CIS: Attagene CIS-FACTORIAL HepG2 Assay for human Specificity Protein 1 (Sp1) (AID 2282961); conditions: HepG2 Sp1 cis-reporter transcription, actives raise or lower the signal
Summary of the method: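 Read-out: fluorescence of 6-FAM-labeled, HpaI-digested RT-PCR products separated by capillary electrophoresis. HepG2 cells carried transfected cis-element reporter units and were exposed to chemicals for 24 h; gain or loss of signal fitted relative to DMSO.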

[6] = ATG_TA_CIS: Attagene CIS-FACTORIAL HepG2 Assay for human TA Basal Promoter (AID 2282964); conditions: HepG2 Attagene CIS-factorial TA basal promoter reporter; actives raise or lower the signal
Summary of the method: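 Transfected HepG2, 24 h compound exposure; RNA → RT-PCR → FAM primer extension → HpaI cut → CE fluorescence. Gain/loss-of-signal fitted against DMSO negative control. Background-control readout.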

[7] = ATG_TCF_b_cat_CIS: Attagene CIS-FACTORIAL HepG2 Assay for human T-Cell-Factor with beta-catenin (TCF/b-cat) (AID 2282965); conditions: HepG2 TCF/beta-catenin cis-reporter transcription, actives raise or lower the signal
Summary of the method: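 Endogenous TCF/LEF activity read as reporter transcript level via RT-PCR and capillary electrophoresis fluorescence in transfected HepG2, 24 h exposure; gain or loss of signal fitted against DMSO controls.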

[8] = ATG_TAL_CIS: Attagene CIS-FACTORIAL HepG2 Assay for human TAL Basal Promoter (AID 2282966); conditions: HepG2 Attagene cis-factorial TAL promoter reporter; actives raise or lower the signal;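 further: background control endpoint measuring basal TAL promoter reporter mRNA not a specific factor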
Summary of the method: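 Human hepatoma HepG2 cells, transfected with promoter-regulated reporter units, were treated 24 h. Reporter transcript levels, measured through RT-PCR and capillary electrophoresis, were fitted for gain or loss relative to DMSO.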

[9] = ATG_TGFb_CIS: Attagene CIS-FACTORIAL HepG2 Assay for human Transforming Growth Factor (TGF) (AID 2282967); conditions: HepG2 Attagene CIS TGFb reporter, mRNA transcription; actives raise or lower the signal
Summary of the method: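 Readout: fluorescently labeled reporter cDNA fragments resolved by capillary electrophoresis after RT-PCR. Transfected HepG2 cells dosed for 24 h; endogenous TF activity at TGFB1-linked cis element; gain or loss fitted relative to DMSO.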

[10] = ATG_VDRE_CIS: Attagene CIS-FACTORIAL HepG2 Assay for human Vitamin D Receptor Element (VDRE) (AID 2282968); conditions: HepG2 VDRE cis-reporter transcription, actives raise or lower the signal
Summary of the method: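 Measures endogenous factor activity through cis-element-driven reporter transcripts in transiently transfected HepG2. Cells are treated 24 h; reporter mRNA is quantified by RT-PCR and capillary electrophoresis; fitting is bidirectional.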

[11] = target: Estrogen receptor (Homo sapiens) (UniProt P03372); experiment: ATG_ERa_TRANS: Attagene TRANS-FACTORIAL HepG2 Assay for human Estrogen Receptor alpha (ERa) (AID 2282970; active means hit-call score of the fitted dose curve at least 0.9, where 1 is the maximum); conditions: HepG2 Attagene TRANS ERa GAL4 reporter, mRNA
Summary of the method: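 Signal derives from fluorescence of labelled reporter PCR fragments separated by capillary electrophoresis. HepG2 cells transiently carrying multiple GAL4-UAS reporter units were treated 24 hours, and induction above DMSO baseline was fitted as activity.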

[12] = target: Steroid hormone receptor ERR1 (Homo sapiens) (UniProt P11474); experiment: ATG_ERRa_TRANS: Attagene TRANS-FACTORIAL HepG2 Assay for human Estrogen-Related Receptor alpha (ERRa) (AID 2282971; active means hit-call score of the fitted dose curve at least 0.9, where 1 is the maximum); conditions: HepG2 Attagene TRANS reporter, ERRa transactivation
Summary of the method: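 Signal gain relative to DMSO for an ERRa-Gal4 chimeric receptor, read as reporter mRNA by RT-PCR/capillary electrophoresis. Human HepG2 liver cells, transient multiplex reporter transfection, 24 h chemical exposure.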

[13] = target: X-box-binding protein 1 (Homo sapiens) (UniProt P17861); experiment: ATG_Xbp1_CIS: Attagene CIS-FACTORIAL HepG2 Assay for human X-box Binding Protein 1 (XBP1) (AID 2282972); conditions: HepG2 XBP1 cis-element reporter, Attagene multiplex; actives raise or lower the signal
Summary of the method: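 Human hepatoma HepG2, cis-element reporter system, 24 h treatment; mRNA quantified by RT-PCR/CE fluorescence; fit relative to DMSO.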

[14] = ATG_M_19_TRANS: Attagene TRANS-FACTORIAL HepG2 Assay for M19 Transcription Factor (Internal Marker) (AID 2282974; active means hit-call score of the fitted dose curve at least 0.9, where 1 is the maximum); conditions: HepG2 Attagene TRANS-FACTORIAL M19 internal marker reporter
Summary of the method: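 24 h chemical exposure of transiently transfected HepG2 (MRTU library). RNA → oligo(dT) RT → PCR → 6-FAM labelling → HpaI cut → CE fluorescence. Positive-direction fit vs DMSO baseline; background internal-marker readout.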

[15] = ATG_GAL4_TRANS: Attagene TRANS-FACTORIAL HepG2 Assay for GAL4 (Internal Marker) (AID 2282976; active means hit-call score of the fitted dose curve at least 0.9, where 1 is the maximum); conditions: HepG2 Attagene TRANS GAL4 internal marker reporter
Summary of the method: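 Liver HepG2 line bearing multiplexed GAL4-UAS reporter constructs; 24 h chemical treatment. Transcripts were quantified as fluorescent fragments on capillary electrophoresis after RT-PCR and HpaI cut, with activity fitted upward from DMSO.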

[16] = target: Signal transducer and activator of transcription 3 (Homo sapiens) (UniProt P40763); experiment: ATG_STAT3_CIS: Attagene CIS-FACTORIAL HepG2 Assay for human Signal Transducer and Activator of Transcription 3 (STAT3) (AID 2282963); conditions: HepG2, Attagene cis-factorial STAT3 reporter transcription; actives raise or lower the signal
Summary of the method: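 Cis-factorial format: endogenous transcription factors in HepG2 drive transfected reporter units. After 24 h treatment, reporter RNA was reverse-transcribed, amplified, FAM-labelled and HpaI-digested before CE analysis; activity scored in both directions against DMSO.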

[17] = target: Nuclear receptor subfamily 1 group I member 3 (Homo sapiens) (UniProt Q14994); experiment: ATG_CAR_TRANS: Attagene TRANS-FACTORIAL HepG2 Assay for human Constitutive Androstane Receptor (CAR) (AID 2282969; active means hit-call score of the fitted dose curve at least 0.9, where 1 is the maximum;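 further: activators raise reporter mRNA above DMSO so AC50 marks induction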); conditions: HepG2 Attagene TRANS-FACTORIAL CAR reporter
Summary of the method: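 Signal is reporter mRNA induction relative to DMSO, measured 24 h after dosing by RT-PCR with fluorescent primer extension and capillary electrophoresis. Human HepG2 liver cells carried transiently transfected chimeric NR-Gal4/GAL4-UAS reporter constructs.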

[18] = target: Estrogen-related receptor gamma (Homo sapiens) (UniProt P62508); experiment: ATG_ERRg_TRANS: Attagene TRANS-FACTORIAL HepG2 Assay for human Estrogen-Related Receptor gamma (ERRg) (AID 2282977; active means hit-call score of the fitted dose curve at least 0.9, where 1 is the maximum;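 further: hits increase reporter signal over DMSO so potencies reflect activators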); conditions: HepG2 Attagene TRANS reporter, ERRg transactivation
Summary of the method: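 Readout: fluorescent reporter-mRNA fragments resolved by capillary electrophoresis after RT-PCR and HpaI cut. Cells: transiently transfected HepG2 carrying GAL4-UAS reporters driven by exogenous NR-Gal4 chimeras, dosed 24 h. Activity fitted upward relative to DMSO baseline.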

[19] = ATG_SREBP_CIS: Attagene CIS-FACTORIAL HepG2 Assay for human Sterol Regulatory Element Binding (SREBP) (AID 2282962); conditions: HepG2 Attagene cis-factorial SREBP reporter, mRNA; actives raise or lower the signal
Summary of the method: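 Values derive from bidirectional curve fitting with DMSO as baseline. The underlying measurement is reporter mRNA from cis-element-regulated units in transiently transfected HepG2, quantified by RT-PCR and capillary electrophoresis after 24 h exposure.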

[20] = ATG_PPRE_CIS: Attagene CIS-FACTORIAL HepG2 Assay for human Peroxisome Proliferator-activated Response Element (PPRE) (AID 2282958); conditions: HepG2 PPRE cis-element reporter, Attagene transcription factor profiling; actives raise or lower the signal
Summary of the method: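 Read-out: fluorescent reporter mRNA fragments resolved by capillary electrophoresis after RT-PCR. HepG2 cells carried transiently transfected PPRE-driven cis reporter constructs and were dosed for 24 h; gain or loss of signal fitted relative to DMSO.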

Measured: AC50

Chain of Paired box protein Pax-6 (Homo sapiens) (P26367 whole entry, looked up): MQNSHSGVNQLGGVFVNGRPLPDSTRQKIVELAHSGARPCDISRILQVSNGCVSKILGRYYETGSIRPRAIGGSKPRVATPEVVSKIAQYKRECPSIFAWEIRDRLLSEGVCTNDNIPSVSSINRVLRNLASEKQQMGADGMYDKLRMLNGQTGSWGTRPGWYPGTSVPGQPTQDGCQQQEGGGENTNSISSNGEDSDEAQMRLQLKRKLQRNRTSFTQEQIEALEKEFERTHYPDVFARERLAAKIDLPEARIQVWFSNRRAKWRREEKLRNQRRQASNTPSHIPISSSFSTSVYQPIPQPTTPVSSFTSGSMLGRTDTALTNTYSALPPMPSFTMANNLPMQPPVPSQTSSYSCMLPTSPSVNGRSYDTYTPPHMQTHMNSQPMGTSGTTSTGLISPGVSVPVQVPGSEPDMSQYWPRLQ
Chain of Estrogen receptor (Homo sapiens) (P03372 whole entry, looked up, the tested form may be a part): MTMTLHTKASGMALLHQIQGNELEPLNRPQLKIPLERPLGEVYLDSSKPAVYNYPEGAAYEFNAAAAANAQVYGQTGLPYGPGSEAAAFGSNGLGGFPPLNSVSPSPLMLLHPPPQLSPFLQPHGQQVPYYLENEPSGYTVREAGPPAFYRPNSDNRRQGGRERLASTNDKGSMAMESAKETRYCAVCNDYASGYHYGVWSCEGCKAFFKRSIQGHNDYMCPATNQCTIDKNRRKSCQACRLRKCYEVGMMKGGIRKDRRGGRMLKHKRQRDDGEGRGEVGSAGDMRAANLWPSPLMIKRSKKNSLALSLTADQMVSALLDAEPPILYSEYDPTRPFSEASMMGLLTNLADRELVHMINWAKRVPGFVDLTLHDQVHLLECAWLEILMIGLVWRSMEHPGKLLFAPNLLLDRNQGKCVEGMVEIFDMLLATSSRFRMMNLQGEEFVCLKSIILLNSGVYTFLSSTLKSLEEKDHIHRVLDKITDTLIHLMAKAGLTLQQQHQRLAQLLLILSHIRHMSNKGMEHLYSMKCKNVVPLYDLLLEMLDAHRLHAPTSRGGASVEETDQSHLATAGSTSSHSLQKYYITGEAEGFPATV
Chain of Transcription factor Sp1 (Homo sapiens) (P08047 whole entry, looked up): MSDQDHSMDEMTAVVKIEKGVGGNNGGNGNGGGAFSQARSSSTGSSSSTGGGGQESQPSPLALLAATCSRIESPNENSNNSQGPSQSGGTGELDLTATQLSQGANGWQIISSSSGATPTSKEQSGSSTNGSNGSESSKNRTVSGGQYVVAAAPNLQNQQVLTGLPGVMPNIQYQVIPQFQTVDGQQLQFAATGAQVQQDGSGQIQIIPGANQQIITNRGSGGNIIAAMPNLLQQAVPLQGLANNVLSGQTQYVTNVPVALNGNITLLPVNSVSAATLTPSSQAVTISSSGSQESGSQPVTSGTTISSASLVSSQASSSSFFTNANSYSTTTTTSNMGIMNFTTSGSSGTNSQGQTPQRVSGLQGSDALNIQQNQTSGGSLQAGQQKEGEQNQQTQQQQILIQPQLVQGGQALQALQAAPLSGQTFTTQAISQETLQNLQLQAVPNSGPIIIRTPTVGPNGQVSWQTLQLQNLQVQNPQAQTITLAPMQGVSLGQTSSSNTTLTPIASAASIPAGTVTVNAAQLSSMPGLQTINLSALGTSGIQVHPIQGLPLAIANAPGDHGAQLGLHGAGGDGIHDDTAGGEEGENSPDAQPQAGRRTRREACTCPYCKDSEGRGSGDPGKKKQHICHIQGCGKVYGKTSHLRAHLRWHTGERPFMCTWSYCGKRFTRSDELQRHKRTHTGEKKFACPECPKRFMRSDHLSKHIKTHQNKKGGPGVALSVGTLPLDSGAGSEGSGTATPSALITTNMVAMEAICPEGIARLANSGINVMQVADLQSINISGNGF
Chain of X-box-binding protein 1 (Homo sapiens) (P17861 whole entry, looked up): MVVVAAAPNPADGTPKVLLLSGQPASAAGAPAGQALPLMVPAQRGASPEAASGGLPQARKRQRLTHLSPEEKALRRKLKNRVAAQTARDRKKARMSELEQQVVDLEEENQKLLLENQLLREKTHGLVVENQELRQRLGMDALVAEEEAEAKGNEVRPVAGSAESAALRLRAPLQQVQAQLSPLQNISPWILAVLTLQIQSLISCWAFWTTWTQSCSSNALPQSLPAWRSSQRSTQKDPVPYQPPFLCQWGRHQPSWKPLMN
Chain of Signal transducer and activator of transcription 3 (Homo sapiens) (P40763 whole entry, looked up): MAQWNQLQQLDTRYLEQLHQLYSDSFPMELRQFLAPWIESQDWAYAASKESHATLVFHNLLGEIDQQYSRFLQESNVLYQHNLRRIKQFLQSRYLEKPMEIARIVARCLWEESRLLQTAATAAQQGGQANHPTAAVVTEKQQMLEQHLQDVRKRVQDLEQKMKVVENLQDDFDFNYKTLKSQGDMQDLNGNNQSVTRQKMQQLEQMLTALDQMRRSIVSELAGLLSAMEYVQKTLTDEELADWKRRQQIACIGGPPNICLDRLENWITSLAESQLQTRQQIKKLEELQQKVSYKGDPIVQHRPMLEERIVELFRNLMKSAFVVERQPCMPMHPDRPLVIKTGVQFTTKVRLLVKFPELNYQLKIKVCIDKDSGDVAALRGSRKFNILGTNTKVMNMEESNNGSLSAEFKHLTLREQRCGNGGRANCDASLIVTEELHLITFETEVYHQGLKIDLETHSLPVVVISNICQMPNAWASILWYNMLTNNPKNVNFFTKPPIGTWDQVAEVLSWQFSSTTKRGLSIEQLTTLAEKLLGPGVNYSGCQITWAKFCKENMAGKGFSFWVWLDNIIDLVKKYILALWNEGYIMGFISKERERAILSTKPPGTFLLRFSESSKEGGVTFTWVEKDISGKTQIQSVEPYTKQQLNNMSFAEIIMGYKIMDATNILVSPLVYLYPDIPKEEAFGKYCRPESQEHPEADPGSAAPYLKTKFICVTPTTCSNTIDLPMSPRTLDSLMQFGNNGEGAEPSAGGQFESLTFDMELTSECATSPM
Chain of Nuclear receptor subfamily 1 group I member 3 (Homo sapiens) (Q14994 whole entry, looked up, the tested form may be a part): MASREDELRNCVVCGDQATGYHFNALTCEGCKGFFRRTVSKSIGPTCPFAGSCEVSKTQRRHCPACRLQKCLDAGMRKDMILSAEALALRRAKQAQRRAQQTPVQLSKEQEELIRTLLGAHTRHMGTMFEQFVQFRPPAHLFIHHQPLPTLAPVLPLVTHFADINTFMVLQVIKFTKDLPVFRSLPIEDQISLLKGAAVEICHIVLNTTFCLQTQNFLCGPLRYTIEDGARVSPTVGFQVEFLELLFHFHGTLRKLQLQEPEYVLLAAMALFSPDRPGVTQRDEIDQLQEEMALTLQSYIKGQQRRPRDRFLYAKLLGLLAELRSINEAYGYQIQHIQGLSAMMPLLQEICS
Chain of Estrogen-related receptor gamma (Homo sapiens) (P62508 whole entry, looked up, the tested form may be a part): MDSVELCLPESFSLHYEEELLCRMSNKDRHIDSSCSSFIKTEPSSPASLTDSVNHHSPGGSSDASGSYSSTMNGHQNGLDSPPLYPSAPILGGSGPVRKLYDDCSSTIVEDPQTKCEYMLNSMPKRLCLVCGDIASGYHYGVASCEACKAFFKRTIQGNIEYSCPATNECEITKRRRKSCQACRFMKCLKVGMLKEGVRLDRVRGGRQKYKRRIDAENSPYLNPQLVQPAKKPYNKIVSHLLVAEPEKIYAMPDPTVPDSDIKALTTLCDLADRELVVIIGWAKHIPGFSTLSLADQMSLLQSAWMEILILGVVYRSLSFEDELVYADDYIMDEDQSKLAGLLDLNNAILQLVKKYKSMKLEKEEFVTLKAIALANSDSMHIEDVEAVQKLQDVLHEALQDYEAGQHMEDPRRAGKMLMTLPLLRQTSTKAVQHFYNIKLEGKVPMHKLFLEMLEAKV
Chain of Steroid hormone receptor ERR1 (Homo sapiens) (P11474 whole entry, looked up, the tested form may be a part): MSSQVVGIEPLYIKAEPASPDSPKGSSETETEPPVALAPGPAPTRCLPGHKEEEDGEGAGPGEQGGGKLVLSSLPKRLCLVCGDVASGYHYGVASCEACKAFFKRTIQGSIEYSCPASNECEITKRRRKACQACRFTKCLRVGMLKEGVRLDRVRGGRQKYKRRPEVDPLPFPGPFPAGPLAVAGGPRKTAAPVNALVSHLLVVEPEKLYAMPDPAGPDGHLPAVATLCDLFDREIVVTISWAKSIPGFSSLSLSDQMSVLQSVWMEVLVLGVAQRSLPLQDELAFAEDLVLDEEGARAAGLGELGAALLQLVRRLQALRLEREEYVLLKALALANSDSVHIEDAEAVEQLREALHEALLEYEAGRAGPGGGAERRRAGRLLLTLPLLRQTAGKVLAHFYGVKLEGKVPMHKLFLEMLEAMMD

CC(C)c1ccc(C#N)cc1
inactive: [1] | [2] | [3] | [4] | [5] | [6] | [7] | [8] | [9] | [10] | [11] | [12] | [13] | [14] | [15]

C=CCOc1c(Br)cc(Br)cc1Br
active: [2] 12.7 µM | [10] 23.7 µM | [11] 15.7 µM
inactive: [1] | [3] | [4] | [16] | [7] | [8] | [9] | [17] | [13] | [18]

OCCN(CCO)c1ccccc1
inactive: [1] | [2] | [4] | [5] | [19] | [16] | [6] | [7] | [8] | [9] | [10] | [11] | [13] | [14] | [15]

CCCCCCC1(C)CCC(=O)O1 (stereo not drawn)
inactive: [1] | [20] | [3] | [4] | [5] | [19] | [16] | [6] | [7] | [8] | [9] | [10] | [17] | [11] | [13]

Source: PubChem BioAssay (EPA / NIEHS)
